This passage reports inhibition results from ChEMBL document CHEMBL1961873, “Compounds: GSK PKIS; Assays: Nanosyn kinase panel” (2012).

Test [1] has as its target Serine/threonine-protein kinase MRCK alpha (Homo sapiens) (UniProt Q5VT25). As to conditions: at 0.1 µM.
For test [2] the target is unchanged. The following applies: at 1 µM.
The target in test [3] is Serine/threonine-protein kinase MRCK beta (Homo sapiens) (UniProt Q9Y5S2). The following applies: at 0.1 µM.
The target is the same in test [4]. The following applies: at 1 µM.
For test [5], the target named is Ribosomal protein S6 kinase alpha-5 (Homo sapiens) (UniProt O75582). The following applies: at 0.1 µM.
The target is the same in test [6]. The following applies: at 1 µM.
The target in test [7] is Ribosomal protein S6 kinase alpha-4 (Homo sapiens) (UniProt O75676). As to conditions: at 0.1 µM.
For test [8] the target is unchanged. As to conditions: at 1 µM.
Test [9] has as its target Ribosomal protein S6 kinase beta-1 (Homo sapiens) (UniProt P23443). As to conditions: at 0.1 µM.
For test [10] the target is unchanged. The following applies: at 1 µM.
Test [11] has as its target T1, 3-phosphoinositide-dependent protein kinase 1 (Homo sapiens) (UniProt O15530).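 Also: values are mean inhibition of PDK1.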
T1 sequence (whole entry): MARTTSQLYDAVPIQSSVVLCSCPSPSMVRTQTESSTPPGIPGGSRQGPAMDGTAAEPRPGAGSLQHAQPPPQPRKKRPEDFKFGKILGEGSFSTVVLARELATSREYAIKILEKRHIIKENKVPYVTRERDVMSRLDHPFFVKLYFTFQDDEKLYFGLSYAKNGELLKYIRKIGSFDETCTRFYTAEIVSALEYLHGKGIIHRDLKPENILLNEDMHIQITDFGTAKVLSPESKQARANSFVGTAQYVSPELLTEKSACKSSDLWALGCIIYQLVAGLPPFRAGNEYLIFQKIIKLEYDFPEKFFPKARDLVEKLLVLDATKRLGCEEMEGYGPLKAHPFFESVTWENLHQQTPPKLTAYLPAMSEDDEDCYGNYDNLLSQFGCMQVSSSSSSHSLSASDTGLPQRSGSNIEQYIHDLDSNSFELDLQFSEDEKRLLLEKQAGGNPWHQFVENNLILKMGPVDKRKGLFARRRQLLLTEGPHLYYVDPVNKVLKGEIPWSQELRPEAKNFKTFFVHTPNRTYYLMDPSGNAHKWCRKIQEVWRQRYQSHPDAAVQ
The following applies: at 0.1 µM.

For test [12], the target named is cAMP-dependent protein kinase catalytic subunit alpha (Homo sapiens) (UniProt P17612). The following applies: at 0.1 µM.
Test [13] shares this target. The following applies: at 1 µM.
The target of test [14] is Protein kinase C alpha type (Homo sapiens) (UniProt P17252). As to conditions: at 0.1 µM.
The target is the same in test [15]. The following applies: at 1 µM.
In test [16] the target is Protein kinase C beta type (Homo sapiens) (UniProt P05771). As to conditions: at 0.1 µM.
Test [17] has the same target. As to conditions: at 1 µM.
Test [18] concerns the target Protein kinase C eta type (Homo sapiens) (UniProt P24723). The following applies: at 0.1 µM.
Test [19] shares this target. As to conditions: at 1 µM.
The target in test [20] is Protein kinase C gamma type (Homo sapiens) (UniProt P05129). As to conditions: at 0.1 µM.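 Also: values are mean percent inhibition of PKC gamma.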

Sequence of Serine/threonine-protein kinase MRCK alpha (Homo sapiens) (Q5VT25 whole entry): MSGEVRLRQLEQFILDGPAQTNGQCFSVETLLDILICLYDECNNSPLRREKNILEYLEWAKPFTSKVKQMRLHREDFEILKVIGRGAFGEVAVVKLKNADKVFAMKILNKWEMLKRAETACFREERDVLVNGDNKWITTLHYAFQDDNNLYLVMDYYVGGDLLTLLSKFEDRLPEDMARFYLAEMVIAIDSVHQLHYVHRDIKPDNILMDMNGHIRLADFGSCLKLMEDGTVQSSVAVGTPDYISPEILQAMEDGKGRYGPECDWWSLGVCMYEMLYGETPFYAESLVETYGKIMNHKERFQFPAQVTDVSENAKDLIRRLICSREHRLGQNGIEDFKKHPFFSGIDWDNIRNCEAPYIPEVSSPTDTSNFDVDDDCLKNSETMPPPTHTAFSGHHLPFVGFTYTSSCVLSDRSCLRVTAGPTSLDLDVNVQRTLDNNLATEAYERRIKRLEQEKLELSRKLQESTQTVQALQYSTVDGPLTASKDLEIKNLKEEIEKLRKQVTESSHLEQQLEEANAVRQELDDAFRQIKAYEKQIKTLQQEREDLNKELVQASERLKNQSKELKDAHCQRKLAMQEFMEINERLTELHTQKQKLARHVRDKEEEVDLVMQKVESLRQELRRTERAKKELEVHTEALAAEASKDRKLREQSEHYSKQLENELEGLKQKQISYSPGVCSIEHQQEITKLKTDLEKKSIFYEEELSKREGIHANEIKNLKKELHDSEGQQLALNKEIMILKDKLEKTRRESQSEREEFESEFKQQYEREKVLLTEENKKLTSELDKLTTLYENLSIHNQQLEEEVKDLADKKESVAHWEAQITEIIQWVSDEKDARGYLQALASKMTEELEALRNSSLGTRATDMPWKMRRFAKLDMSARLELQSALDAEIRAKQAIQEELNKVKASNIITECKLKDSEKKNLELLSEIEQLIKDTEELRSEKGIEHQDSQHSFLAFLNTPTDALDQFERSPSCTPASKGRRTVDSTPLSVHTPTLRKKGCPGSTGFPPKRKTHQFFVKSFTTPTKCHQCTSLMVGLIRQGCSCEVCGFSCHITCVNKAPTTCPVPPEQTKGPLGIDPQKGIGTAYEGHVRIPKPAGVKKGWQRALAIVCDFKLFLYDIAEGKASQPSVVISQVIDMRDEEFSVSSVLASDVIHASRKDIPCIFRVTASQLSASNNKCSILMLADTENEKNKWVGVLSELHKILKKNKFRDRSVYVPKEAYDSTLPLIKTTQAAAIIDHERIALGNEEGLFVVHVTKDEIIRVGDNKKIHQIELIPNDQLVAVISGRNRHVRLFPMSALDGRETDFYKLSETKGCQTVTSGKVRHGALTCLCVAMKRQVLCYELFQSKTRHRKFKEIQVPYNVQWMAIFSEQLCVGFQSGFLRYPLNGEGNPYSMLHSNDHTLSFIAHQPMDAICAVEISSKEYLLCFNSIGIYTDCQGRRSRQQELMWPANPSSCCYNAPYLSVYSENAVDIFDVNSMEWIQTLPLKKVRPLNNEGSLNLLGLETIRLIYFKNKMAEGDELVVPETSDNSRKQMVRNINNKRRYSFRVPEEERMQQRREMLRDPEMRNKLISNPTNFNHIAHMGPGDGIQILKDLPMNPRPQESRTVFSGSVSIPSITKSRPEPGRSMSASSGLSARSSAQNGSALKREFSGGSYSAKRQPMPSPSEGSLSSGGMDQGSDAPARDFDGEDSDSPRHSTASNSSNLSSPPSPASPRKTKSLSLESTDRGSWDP
Sequence of Ribosomal protein S6 kinase beta-1 (Homo sapiens) (P23443 whole entry, looked up): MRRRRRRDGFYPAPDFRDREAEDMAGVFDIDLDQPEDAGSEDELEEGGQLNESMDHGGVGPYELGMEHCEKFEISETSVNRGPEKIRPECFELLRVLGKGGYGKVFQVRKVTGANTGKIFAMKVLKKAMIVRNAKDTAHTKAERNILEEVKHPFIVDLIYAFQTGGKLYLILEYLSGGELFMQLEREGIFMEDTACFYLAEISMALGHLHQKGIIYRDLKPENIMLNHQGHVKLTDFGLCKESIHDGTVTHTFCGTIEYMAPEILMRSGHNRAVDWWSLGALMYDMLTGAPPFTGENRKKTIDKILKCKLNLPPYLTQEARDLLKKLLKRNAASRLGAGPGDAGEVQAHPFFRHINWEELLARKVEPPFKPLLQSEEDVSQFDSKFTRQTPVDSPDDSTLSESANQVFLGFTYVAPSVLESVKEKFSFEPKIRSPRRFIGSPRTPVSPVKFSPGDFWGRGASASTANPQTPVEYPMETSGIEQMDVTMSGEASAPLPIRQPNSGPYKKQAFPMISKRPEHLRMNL
Sequence of Ribosomal protein S6 kinase alpha-4 (Homo sapiens) (O75676 whole entry, looked up): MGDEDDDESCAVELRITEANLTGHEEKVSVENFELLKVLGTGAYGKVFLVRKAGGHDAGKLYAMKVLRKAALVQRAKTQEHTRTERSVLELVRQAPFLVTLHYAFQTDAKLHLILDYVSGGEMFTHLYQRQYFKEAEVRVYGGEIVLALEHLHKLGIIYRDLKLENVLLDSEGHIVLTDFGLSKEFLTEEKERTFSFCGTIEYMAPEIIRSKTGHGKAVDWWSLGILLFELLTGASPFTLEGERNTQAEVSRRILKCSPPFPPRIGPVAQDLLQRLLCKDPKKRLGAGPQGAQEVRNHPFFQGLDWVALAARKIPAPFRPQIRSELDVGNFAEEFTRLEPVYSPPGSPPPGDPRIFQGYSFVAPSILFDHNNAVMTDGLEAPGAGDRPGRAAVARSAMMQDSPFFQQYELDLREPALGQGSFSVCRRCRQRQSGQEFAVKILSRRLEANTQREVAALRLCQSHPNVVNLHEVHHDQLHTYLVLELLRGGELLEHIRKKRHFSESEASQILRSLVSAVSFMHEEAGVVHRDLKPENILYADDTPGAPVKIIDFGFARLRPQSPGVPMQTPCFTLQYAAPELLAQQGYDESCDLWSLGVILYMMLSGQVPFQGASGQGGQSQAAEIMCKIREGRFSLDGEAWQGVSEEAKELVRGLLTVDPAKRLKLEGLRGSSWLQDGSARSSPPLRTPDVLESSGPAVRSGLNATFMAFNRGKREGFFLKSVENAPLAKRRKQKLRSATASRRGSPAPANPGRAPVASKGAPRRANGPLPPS
Sequence of Protein kinase C beta type (Homo sapiens) (P05771 2-671 limits assumed): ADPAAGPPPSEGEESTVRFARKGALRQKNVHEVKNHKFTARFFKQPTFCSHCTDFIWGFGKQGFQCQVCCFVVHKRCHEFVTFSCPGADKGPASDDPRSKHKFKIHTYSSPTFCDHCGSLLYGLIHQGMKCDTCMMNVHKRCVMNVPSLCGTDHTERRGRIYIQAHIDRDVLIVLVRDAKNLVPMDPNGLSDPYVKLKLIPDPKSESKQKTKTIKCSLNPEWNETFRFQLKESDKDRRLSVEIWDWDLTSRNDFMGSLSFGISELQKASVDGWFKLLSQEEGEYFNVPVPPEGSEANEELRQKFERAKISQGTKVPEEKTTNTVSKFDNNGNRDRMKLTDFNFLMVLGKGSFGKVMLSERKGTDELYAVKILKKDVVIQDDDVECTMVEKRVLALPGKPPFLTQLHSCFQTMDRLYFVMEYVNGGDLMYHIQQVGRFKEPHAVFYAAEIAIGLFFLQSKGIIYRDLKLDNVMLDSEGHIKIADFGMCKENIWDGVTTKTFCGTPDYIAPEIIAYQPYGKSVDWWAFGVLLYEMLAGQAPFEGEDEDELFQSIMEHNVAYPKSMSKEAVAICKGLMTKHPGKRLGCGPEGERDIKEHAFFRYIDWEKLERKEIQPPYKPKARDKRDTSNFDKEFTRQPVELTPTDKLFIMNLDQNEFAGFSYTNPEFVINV
Sequence of Protein kinase C eta type (Homo sapiens) (P24723 whole entry): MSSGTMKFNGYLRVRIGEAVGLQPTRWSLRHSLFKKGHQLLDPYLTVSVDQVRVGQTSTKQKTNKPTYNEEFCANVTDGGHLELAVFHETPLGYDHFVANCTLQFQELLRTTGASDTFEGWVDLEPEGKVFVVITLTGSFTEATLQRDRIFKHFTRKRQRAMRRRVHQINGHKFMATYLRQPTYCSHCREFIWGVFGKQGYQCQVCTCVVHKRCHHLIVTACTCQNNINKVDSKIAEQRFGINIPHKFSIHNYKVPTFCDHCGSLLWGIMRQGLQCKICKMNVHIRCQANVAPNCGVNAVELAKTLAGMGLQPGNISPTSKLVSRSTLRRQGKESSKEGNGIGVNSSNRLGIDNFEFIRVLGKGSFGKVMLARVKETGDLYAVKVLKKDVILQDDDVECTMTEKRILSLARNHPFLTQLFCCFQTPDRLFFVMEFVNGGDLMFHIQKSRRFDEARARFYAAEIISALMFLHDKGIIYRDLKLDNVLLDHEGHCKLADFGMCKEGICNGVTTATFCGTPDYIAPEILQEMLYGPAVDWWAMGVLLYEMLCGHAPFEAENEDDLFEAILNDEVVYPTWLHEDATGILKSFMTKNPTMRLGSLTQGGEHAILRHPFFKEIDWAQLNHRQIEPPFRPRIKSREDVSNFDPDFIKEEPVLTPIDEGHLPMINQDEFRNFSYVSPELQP

One may read the inhibition as the change of the read-out against control, counted positive when it falls. `CCn1cc(-c2ccnc3[nH]ccc23)c(-c2cccc(NC(=O)Nc3ccc(OCc4ccccc4)cc3)c2)n1`: the inhibition in test [1] was -4.2%; in test [2] it was 4.85%; in test [3] it was -0.78%; in [4], -0.56%; in test [5] it was -0.53%; in [6], -2.01%. The inhibition in test [7] is 1.02%; in [8], 0.39%; in test [9], -0.04%; in test [10], -0.6%; in test [11], -1.57%; in test [12], 4.08%. In addition, the inhibition in [13] is 5.34%; in test [14] it was 1.25%; in test [15], 2.76%; in [16], 0.5%; in [17], 1.43%; in test [18], -2.7%. The values for the inhibition in test [19] and in test [20] were 1.78% and 0.3%, respectively.
Take `Fc1cccc(COc2ccc(Nc3ncnc4sc(-c5ccco5)cc34)cc2Cl)c1`: the inhibition is -3.73% in test [1]; -2.22% in [2]; -0.66% in [3]; -0.82% in test [4]; 8.97% in test [5]; 7.53% in test [6]. Further, the inhibition was 2.45% in [7]; 1.61% in [8]; 1.01% in test [9]; 1.47% in test [10]; -0.87% in test [11]; 0.8% in test [12]. Moreover, the inhibition in [13] was 1.84%; in test [14] it was 1.33%; in test [15], 1.21%; in test [16], 0.29%; in [17], -3.68%; in test [18] it was 5.34%. Further, the inhibition in test [19] was 4.83%; in [20], 1.52%.
Regarding `Fc1ccc(-c2cc(-c3c[nH]nc3-c3ccccn3)ccn2)cc1`, the inhibition in test [1] is -0.62%; in test [2], 2.14%; in test [3], -1.2%; in test [4] it was -2.11%; in [5], 2.42%; in test [6] it was 1.68%. The inhibition in [7] was found to be 2.17%; in test [8], 3.21%; in [9] it was 0.99%; in test [10], 2.4%; in test [11] it was 0.78%; in test [12], 1.9%. The inhibition in test [13] came out at 2.54%; in [14], 0.45%; in test [15] it was 0.88%; in test [16], 1.93%; in test [17] it was 3.1%; in [18], 4.28%. In addition, the inhibition in test [19] is 6.6%; in [20], -0.18%.
Turning to `COc1ccc(-c2cc(-c3c[nH]nc3-c3ccccn3)ccn2)cc1`, the inhibition in test [1] is -0.6%; in test [2], 3.02%; in test [3] it was -0.39%; in test [4], 0.6%; in test [5], 4.28%; in [6] it was 4.22%. Moreover, the inhibition was determined as 3.45% in test [7]; 4.77% in test [8]; 2.32% in test [9]; 3.73% in test [10]; 2.34% in test [11]; 2.05% in test [12]. For the same molecule, the inhibition in test [13] was determined as 3.35%; in test [14] it was 0.46%; in test [15], 2.09%; in test [16], 1.41%; in test [17] it was 3.92%; in test [18] it was 4.04%. In addition, the inhibition was determined as 5.03% in test [19] and 1.23% in test [20].
Turning to `O=S(=O)(CCNCc1ccc(-c2ccc3ncnc(Nc4ccc(OCc5cccc(F)c5)c(Cl)c4)c3c2)o1)c1ccccc1`, the inhibition is -4.06% in test [1]; 0.31% in [2]; 0.71% in [3]; -0.02% in test [4]; 4.86% in test [5]; 4.66% in [6]. The inhibition in test [7] is 3.43%; in test [8] it was 3.05%; in test [9], 1.88%; in test [10], 2.98%; in [11] it was 0.78%; in test [12] it was 2.48%. Besides, the inhibition came to 6.82% in test [13]; 1.39% in test [14]; 2.12% in test [15]; 0.95% in test [16]; 2.13% in [17]; 4.07% in test [18]. For the same molecule, the inhibition in [19] was 3.1%; in test [20] it was 1.93%.
Take `CN1CCC(n2cnc(-c3ccc(F)cc3)c2-c2ccnc(Nc3ccccc3)n2)CC1`: the inhibition worked out at 0.81% in [1]; 10.7% in test [2]; 1.12% in test [3]; 2.04% in test [4]; 1.99% in [5]; 3.4% in [6]. The inhibition in test [7] turned out to be 1.72%; in [8], 3.56%; in [9], 0.19%; in test [10] it was 1.05%; in [11], 3.8%; in [12] it was 2.92%. The inhibition in test [13] came to 16.7%; in test [14] it was 19.4%; in test [15] it was 65.2%; in [16], 16.1%; in test [17] it was 51%; in [18] it was 2.14%. Further, the figures for the inhibition in [19] and in [20] were 2.72% and 5.68%, respectively.
For the molecule `COc1cc(Nc2nccc(Nc3ccc4c(C)n[nH]c4c3)n2)cc(OC)c1OC`, the inhibition in test [1] is 1.61%; in [2] it was -0.15%; in test [3] it was 1.88%; in test [4] it was 1.78%; in test [5], 3.58%; in [6] it was 2.96%. In addition, the inhibition worked out at 1.54% in test [7]; 2.58% in [8]; 0.65% in test [9]; 1.09% in test [10]; 2.76% in [11]; 2.38% in test [12]. Further, the inhibition in test [13] was determined as 14%; in [14] it was 1.29%; in test [15] it was 10.2%; in test [16], 1.4%; in [17], 1.99%; in test [18], 3.09%. The inhibition is -1.03% in test [19] and 3.2% in test [20].
